Assay outcomes deposited in PubChem by National Center for Advancing Translational Sciences (NCATS).
A selection: hits, their analogues and other compounds. The true share with any hit is near 17%.
TGFb inhibitor = inhibitors of TGF-b signaling; HepG2 CAGA-GFP TGF-b/SMAD3 reporter, GFP fluorescence, 18 h; TGF-beta stimulated, 500 pg/mL final; Potency, µM (doses to about 46.1 µM), actives largely listed as inhibitors; 1.2% of 410,000 active; AID 588855; also: nearly all actives have a fitted effect of over 65% in size
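Read-out: total well GFP (ex488/em500-530) summed from mean per-cell fluorescence. Cells: HEPG2 CAGA-GFP, 1% FBS DMEM, 18 h at 37 degrees C with 500 pg/mL final TGF-beta. Unstimulated wells served as the full-inhibition control; stimulated DMSO wells = 0%.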
HT1080 IDH1KD tx = kills HT-1080 cells with IDH1 knockdown | HT-1080 IDH1 knockdown viability, ATP luminescence, 48 h | Potency, µM (highest dose often 46.1 µM), actives largely listed as cytotoxic | 2% of 360,000 active
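% activity derives from luminescence (CellTiter-Glo), normalised to DMSO and no-cell wells. HT-1080-IDH1KD cells, 750/well, had 48 h compound exposure at 37 °C.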
HT1080NT lethal = kills 2HG-producing HT-1080-NT fibrosarcoma cells | 1.6% of 360,000 active | Potency, µM (top dose mostly 46.1 µM), actives largely listed as cytotoxic | HT-1080-NT fibrosarcoma viability, CellTiter-Glo ATP luminescence, 48 h;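 also: NT is the 2HG producing partner of a matched IDH1 knockdown line; nearly all actives have a fitted effect of over 55% in size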
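HT-1080-NT fibrosarcoma cells (2HG-overproducing), 750 cells/well in RPMI with 5% FBS, dosed after 2 h and incubated 48 h at 37C. CellTiter-Glo luminescence normalized to DMSO and no-cell wells; concentration-response curves fitted and classed.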
DT40 TDP1 CPT = DT40-hTDP1 cell growth loss with CPT; chicken DT40 Tdp1-/-;hTDP1 cells + 20 nM CPT, ATP luminescence, 48 h; Potency, µM (doses to about 46.2 µM), usual class: inhibitors; 12% of 420,000 active; AID 686979; also: nearly all actives have a fitted effect of over 55% in size
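Cell growth measured by CellTiter-Glo luminescence after a minimum 48 h, 37 C compound exposure with 20 nM CPT in Tdp1-knockout DT40 cells stably expressing hTDP1, seeded 400/well; qHTS titration format.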
HepG2 tox = kills HepG2 cells in TGF-b inhibitor counter-screen; Potency, µM (titrated, usually from 46.1 µM), actives largely listed as cytotoxic; 0.76% of 410,000 active; HepG2 CAGA-GFP viability, ATP luminescence, 18 h
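CellTiter-Glo luminescence gave cytotoxicity after 18 hours at 37 degrees C. The cells were HepG2 CAGA-GFP in 1% FBS DMEM, stimulated with 500 pg/mL TGF-beta after compound addition. %Activity was normalised to no-cell wells (complete cell-killing) and DMSO (no toxicity), and curves were fitted and classified.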
DT40 TDP1 no CPT = qHTS for Inhibitors of human tyrosyl-DNA phosphodiesterase 1 (TDP1): qHTS in cells in absence of CPT; DT40 Tdp1-/- hTDP1 cells, no CPT, ATP luminescence, 48 h; Potency, µM (titrated, usually from 46.2 µM), usual class: inhibitors; 15% of 420,000 active; also: nearly all actives have a fitted effect of over 55% in size
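No-CPT arm: Tdp1-/-;hTDP1 DT40 cells (400/well) plus compounds, incubated ≥48 hr at 37 °C. Readout CellTiter-Glo luminescence.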
Large screens that a line does not name were inactive. Calls follow the shape of the dose curve; as a rule, active = well fitted curve in the direction sought with a large enough effect; inconclusive = small, poorly fitted or top-dose-only effect, or another doubt; inactive = no such curve, though single readings can be large; an effect the other way counts as inactive or inconclusive.

Cc1ccc(-n2c(=O)c3oc4ccccc4c3n(Cc3ccccc3)c2=O)cc1C	DT40 TDP1 CPT 20.6µM, DT40 TDP1 no CPT 13µM (no result: HT1080 IDH1KD tx, HT1080NT lethal)
Cc1cccc(C)c1NC(=O)C(c1cc2ccccc2o1)N1CCN(C)CC1 (configuration not stated)	none (no result: TGFb inhibitor, HepG2 tox)
FC(F)(F)c1ccccc1Cc1c(-c2ccc(Cl)cc2)nc2c3ccccc3ccn12	DT40 TDP1 CPT inconclusive, DT40 TDP1 no CPT 25.9µM (no result: TGFb inhibitor, HepG2 tox)
COc1ccc(NC(=O)c2cc(C3CCCCN3S(=O)(=O)Cc3ccccc3)on2)cn1 (configuration not stated)	DT40 TDP1 no CPT inconclusive
Cc1cc2nn(-c3ccc(F)cc3)nc2cc1NC(=O)c1cccc2ccccc12	none (no result: HT1080 IDH1KD tx, HT1080NT lethal, DT40 TDP1 CPT, DT40 TDP1 no CPT)
Cc1ccc(NC(=O)C(Cc2ccccc2)n2cccc2)cc1C (configuration not stated)	DT40 TDP1 CPT 12µM, DT40 TDP1 no CPT 16µM (no result: HT1080 IDH1KD tx, HT1080NT lethal)
CCC(=O)Nc1ccc(/C(C)=N/NC(=O)c2c(-c3ccccc3Cl)noc2C)cc1	DT40 TDP1 CPT inconclusive, DT40 TDP1 no CPT inconclusive
Cc1cccc(Oc2ccc(NC(=O)C3CC=CCC3C(=O)O)cc2)c1 (configuration not stated)	DT40 TDP1 no CPT 2.1µM
C/C(=N/NC(=O)c1ccc(-c2ccccc2)cc1)c1cc(O)cc(O)c1	HT1080 IDH1KD tx inconclusive, HT1080NT lethal inconclusive, DT40 TDP1 CPT 20.6µM, DT40 TDP1 no CPT 16.4µM
O=C(/C=C/c1cccc([N+](=O)[O-])c1)NCCSCc1ccc(Cl)cc1	TGFb inhibitor inconclusive, DT40 TDP1 no CPT inconclusive
O=C(N=Nc1c(O)[nH]c2ccccc12)c1cccc(S(=O)(=O)Nc2ccccc2Cl)c1	DT40 TDP1 CPT inconclusive
COc1ccc(-c2nc(C)c(CCNS(=O)(=O)c3cc(Cl)ccc3Cl)s2)cc1	TGFb inhibitor inconclusive (no result: HT1080 IDH1KD tx, HT1080NT lethal, DT40 TDP1 CPT, DT40 TDP1 no CPT)
CCc1nn(CCCC(=O)N2CCN(c3cccc(C)c3C)CC2)c(=O)c2cc3occc3n12	DT40 TDP1 CPT inconclusive, DT40 TDP1 no CPT inconclusive
CCCCNC(=O)C1(N2C(=O)c3ccccc3C2=O)CCCC1	none
c1ccc(-n2nnnc2NCCc2c[nH]c3ccccc23)cc1	none
O=[N+]([O-])c1cc(S(=O)(=O)C(F)(F)F)ccc1Sc1nc2ccccc2[nH]1	TGFb inhibitor inconclusive, HT1080 IDH1KD tx 18µM, HT1080NT lethal inconclusive, DT40 TDP1 CPT 7.3µM, DT40 TDP1 no CPT 7.3µM
O=C(Nc1ccc(Cl)cc1)Nc1ccccc1Sc1ncc([N+](=O)[O-])s1	TGFb inhibitor inconclusive, HT1080 IDH1KD tx inconclusive, HT1080NT lethal inconclusive, DT40 TDP1 CPT 6.5µM, DT40 TDP1 no CPT 6.5µM
Cc1ccccc1N1CC(C(=O)Nc2ccc(S(=O)(=O)N3CCCCC3)cc2)CC1=O (configuration not stated)	TGFb inhibitor inconclusive, DT40 TDP1 CPT inconclusive, DT40 TDP1 no CPT 16µM
COc1cccc(COc2ccc3c(C)cc(=O)oc3c2)c1	DT40 TDP1 no CPT inconclusive
CC(=O)N1N=C(c2ccc(NS(=O)(=O)c3ccccc3)cc2)CC1c1ccco1 (configuration not stated)	TGFb inhibitor inconclusive, HT1080 IDH1KD tx 5.17µM, HT1080NT lethal 4.61µM, DT40 TDP1 CPT 2.59µM, DT40 TDP1 no CPT 2.31µM
CC(C)CC(NC(=O)c1ccc(Cl)cc1)C(=O)OCC(=O)c1ccc2c(c1)NC(=O)CO2 (configuration not stated)	TGFb inhibitor 11µM, HT1080 IDH1KD tx 8.2µM, HT1080NT lethal 10µM, DT40 TDP1 CPT 12µM, HepG2 tox 3.2µM, DT40 TDP1 no CPT 12µM
CC(=O)c1nn(-c2cccc(Br)c2)cc1C(=O)c1ccc(Br)cc1	DT40 TDP1 CPT 13µM, DT40 TDP1 no CPT 12µM
CCC(=O)N1CCC1(C)C(=O)Nc1ccc(C)c(C)c1 (configuration not stated)	none
CCC(=O)c1ccc(OCc2ccc(C(=O)c3ccccc3)cc2)cc1	HT1080 IDH1KD tx inconclusive, DT40 TDP1 CPT 6.51µM, DT40 TDP1 no CPT 8.2µM
CC1CCN(C(=O)CSc2nc(C(C)C)nc3c2c(=O)n(C)c(=O)n3C)CC1	DT40 TDP1 CPT 16µM, DT40 TDP1 no CPT 18µM
Cc1cccc(NC(=O)C[n+]2ccc(N(C)C)cc2)c1	HT1080 IDH1KD tx inconclusive, HT1080NT lethal inconclusive, DT40 TDP1 CPT 15µM, DT40 TDP1 no CPT inconclusive
COc1cc(NC(=O)CSCC(=O)N(C)C2CCCCC2)cc(OC)c1	none
O=C(Cn1c(=O)oc2cc(S(=O)(=O)NCc3ccccc3)ccc21)N(CCO)Cc1ccccc1	TGFb inhibitor inconclusive, DT40 TDP1 CPT inconclusive, DT40 TDP1 no CPT 15µM (no result: HT1080 IDH1KD tx, HT1080NT lethal)
